Compounds with a hit are over-represented: about 3.5% of the library has one in this group of screens.
FBW7 act: activators of human E3 ligase FBW7; Q969H0; AlphaScreen FBW7–phospho-cyclin E peptide binding, activator screen; normalized activity (activation), % at 26.1 µM; 0.13% of 650,000 active; in the data active = normalized activity above about 1.9%;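 note: purified mutant Fbw7 with reduced substrate affinity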
TEAD-YAP block: TEAD-YAP interaction inhibition; AID 1259422; inhibition, % at 9.12 µM; 1.4% of 640,000 active; HEK-TIYL cells, TEAD-Gal4/YAP UAS-luciferase luminescence; in the data active = inhibition above about 32%
GPR151 activ: activates the human receptor GPR151 | Q8TDV0 | 1% of 650,000 active | AID 1508602 | activation, % at 11.2 µM | PathHunter beta-arrestin GPR151 cells, luminescence; in the data active = activation above about 4.9%
MITF inh: inhibitors of human MITF. 0.91% of 650,000 active. O75030. AlphaScreen MITF homodimerization, bead proximity signal. inhibition, % at 2.6 µM; in the data active = inhibition above about 50%
Target sequence (O75030 whole entry, looked up): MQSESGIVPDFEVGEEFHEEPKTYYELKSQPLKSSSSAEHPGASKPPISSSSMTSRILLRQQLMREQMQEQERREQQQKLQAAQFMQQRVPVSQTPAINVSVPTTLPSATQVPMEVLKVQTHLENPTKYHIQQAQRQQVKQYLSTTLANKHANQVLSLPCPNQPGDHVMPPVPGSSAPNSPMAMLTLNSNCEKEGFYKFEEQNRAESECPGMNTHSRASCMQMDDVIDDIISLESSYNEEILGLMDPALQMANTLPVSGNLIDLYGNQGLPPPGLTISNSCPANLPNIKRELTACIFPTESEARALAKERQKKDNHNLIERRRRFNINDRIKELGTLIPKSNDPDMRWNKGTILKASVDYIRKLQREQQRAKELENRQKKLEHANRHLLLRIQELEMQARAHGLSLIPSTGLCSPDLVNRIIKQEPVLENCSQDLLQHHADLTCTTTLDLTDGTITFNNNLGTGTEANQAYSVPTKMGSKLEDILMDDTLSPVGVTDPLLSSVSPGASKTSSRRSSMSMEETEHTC
MITF confirm: human MITF inhibition, confirmation. AlphaScreen MITF homodimerization, biotin/His-MITF beads. 16% of 4,700 active. shares compounds with MITF inh. inhibition, % at 2.6 µM;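 active = inhibition above a cutoff derived from the DMSO control wells, cut at about 28% in these data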;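 note: inhibitors lower the bead chemiluminescence by keeping MITF from dimerizing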
AlphaScreen DR: counter-screen: compounds optically interfering with AlphaScreen | shares compounds with MITF inh | AlphaScreen optical interference counterscreen, cell-free | 6% of 480 active | IC50, µM | AID 1259373; call rule not given here
AS interf ctr: AlphaScreen optical interference, counter-screen; shares compounds with MITF inh; 7.6% of 4,700 active; LysRS AlphaScreen counterscreen, signal interference, triplicate; AID 1259376; inhibition, % at 2.6 µM;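 active = inhibition above a cutoff derived from the DMSO control wells, cut at about 30% in these data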
Large screens that a line does not name were inactive (follow-up assays come after a bar, where shown).

O=[N+]([O-])c1cc(C2C=C(c3ccc(Cl)cc3)Nc3nnnn32)ccc1Cl (stereo unspecified)	MITF inh 65 | MITF confirm inactive | AS interf ctr inactive
Cc1cc(C)c(C)c(OCCN2CC(C)OC(C)C2)c1 (stereo unspecified)	MITF inh 71 | MITF confirm inactive | AS interf ctr inactive
CN(C)C(CNCC(=O)NC1CCCc2ccccc21)c1ccccc1 (stereo unspecified)	MITF inh 76 | MITF confirm inactive | AS interf ctr 56
Cc1cc(NC(=O)CN2CCCCC2)c2ccccc2n1	MITF inh 51 | MITF confirm inactive | AS interf ctr inactive
Cc1cc(S(=O)(=O)N2CCN(CCC(=O)O)CC2)ccc1Br	MITF inh 53.6 | MITF confirm inactive | AS interf ctr inactive
NC(=O)c1ccc(NC(=O)COC(=O)c2ccccc2C(=O)c2ccc(Cl)cc2)cc1	none
Cc1ccc(NC(=O)c2ccc(Cl)cc2Cl)nc1	TEAD-YAP block 35
CCOc1ccc(NC(=O)COc2cccc3ccc(N4CCCC4)nc23)cc1	none
CC(C)(C)C(=O)N1CCC(n2nnc3ccccc3c2=O)CC1	none
COC(=O)C(NCC(=O)NCc1ccc(Cl)cc1)C(C)C (stereo unspecified)	MITF inh 66 | MITF confirm inactive | AS interf ctr inactive
CCc1c(C)nc(-n2nc(-c3ccco3)cc2NC(=O)C2CCCC2)[nH]c1=O	none
CCCOc1ccc(C2Oc3ccc(Br)cc3C3CC(c4ccc(Cl)cc4)=NN32)cc1 (stereo unspecified)	MITF inh 74 | MITF confirm inactive | AS interf ctr inactive
CCCCn1c(=O)[nH]c(=O)c2c1nc(CSc1nnc(C)s1)n2CCC	none
CC(C)CNC(=O)C(=O)N/N=C/c1ccccc1F	none
O=C(CCc1ccco1)Nc1ccc(-c2cn3c4c(nnc3n2)CCCC4)cc1	MITF inh 71.9 | MITF confirm 57.8 | AlphaScreen DR inactive | AS interf ctr inactive
CCCCc1nc2ccccc2c(NC(=O)CN2CCN(C(=O)c3ccco3)CC2)c1CCC	MITF inh 65 | MITF confirm inactive | AS interf ctr inactive
Cc1ccnc(NC(=O)COc2cc(C)ccc2C)c1	none
Cc1cc(/C=c2\sc3nc4ccccc4n3c2=O)c(C)n1C1CCCC1	TEAD-YAP block 70
Cc1ccnc2nc(C(=O)Nc3nc(-c4ccccn4)cs3)nn12	MITF inh 65 | MITF confirm 59 | AS interf ctr 79
O=C(CN1CCCCCC1)NC(c1ccccc1)c1ccccc1	MITF inh 54 | MITF confirm inactive | AS interf ctr inactive
COc1ccc(OC)c(C(=O)CSc2nnc(C3CC3)n2C)c1	none
CCCCCCCCCCCCCCCC(=O)OC[C@H](O)[C@H]1OC(=O)C(=O)C1O (stereo partly specified)	MITF inh 81 | MITF confirm 42 | AlphaScreen DR inactive | AS interf ctr inactive
CC1=CC2=NC(=O)/C(=C\c3cc(C)n(-c4cccc(F)c4)c3C)C(=N)N2O1	none
CC(C)C(=O)N1CC[C@@H]2[C@H](CCCN2C(=O)c2cccc(F)c2)C1	none
O=C(c1ccccc1)c1ccc2nc(-c3ccc(NC(=O)c4ccccc4Cl)cc3)[nH]c2c1	none
CCOc1cc(S(=O)(=O)NC2CC(C)(C)NC(C)(C)C2)ccc1Br	none
COc1cccc(C(=O)N2CCN(Cc3c[nH]c4ccccc34)CC2)c1	MITF inh 73 | MITF confirm inactive | AS interf ctr inactive
CCSCCOC(=O)C1=C(C)N(C)C(=O)NC1c1cc(Br)c(O)c(OC)c1 (stereo unspecified)	none
CCOC(=O)c1c(NC(=S)N2CCN(S(C)(=O)=O)CC2)sc2c1CCCC2	MITF inh 69 | MITF confirm inactive | AS interf ctr inactive
COc1ccc(CNc2nc(-c3ccc(OC)cc3)no2)cc1	none
COc1cccc(CN2CCN(C3CCCCC3)CC2)c1	MITF inh 60 | MITF confirm inactive | AS interf ctr inactive
CC(=O)Oc1cccc(C(=O)Nc2cc(C(=O)O)ccc2C)c1	MITF inh 102.3 | MITF confirm inactive | AS interf ctr inactive
Cc1ccc2nc(-c3ccccc3)c(-c3ccccc3)nc2c1	none
CCOC(=O)N1CCN(S(=O)(=O)c2ccc(C(=O)Nc3ccc(-c4nc5ccc(C)cc5s4)cc3)cc2)CC1	MITF inh 53 | MITF confirm inactive | AS interf ctr inactive
CC(=O)Nc1ccc(Nc2cc(C)nc(N3CCN(c4ccccn4)CC3)n2)cc1	none
COc1ccccc1NC(=O)C1=C(C)NC(SCC(=O)Nc2cccc(C)c2C)=C(C#N)C1c1ccco1 (stereo unspecified)	TEAD-YAP block 32, MITF inh 56 | MITF confirm inactive | AS interf ctr inactive
CCOC(=O)c1[nH]c2ccc(Cl)cc2c1CCCN1C(=O)c2ccccc2C1=O	none
Cc1ccc(C)c2c1CC(C)(C)NC2=S	MITF inh 70 | MITF confirm inactive | AS interf ctr inactive
S=C(NCc1cccs1)Nc1ccc2c(c1)OCO2	none
COc1cc(CNC(=O)Cn2nc(C(F)(F)F)c(Br)c2C)cc(OC)c1	none
Cc1cc(Nc2ccc(N3CCOCC3)cc2)nc(Nc2cccc(N(C)C)c2)n1	TEAD-YAP block 54
CN(C)S(=O)(=O)c1ccc(C(=O)Nc2ncnc3c2CCC3)cc1	MITF inh 55 | MITF confirm inactive | AS interf ctr inactive
CCOc1ccc(CN2CCN(Cc3ccc(OC)c(OCc4ccccc4)c3)CC2)cc1	MITF inh 69 | MITF confirm inactive | AS interf ctr inactive
Cc1cc2cc3c(cc2n2c(=O)n(CCN(C)C)nc12)OCO3	none
CC(=O)CCc1ccc(OCCN2CCN(C)CC2)cc1	none
Cc1ccc(Cl)cc1N1CCN(C(=S)NCCN2CCOCC2)CC1	MITF inh 51 | MITF confirm inactive | AS interf ctr inactive
O=[N+]([O-])c1cc(Oc2ccc(Cl)cc2)cc(Oc2ccc3c(c2)oc2ccccc23)c1	none
CC1Cc2ccccc2N1C(=O)CN1CCN(C)CC1 (stereo unspecified)	MITF inh 77 | MITF confirm inactive | AS interf ctr inactive
CC1=C(C(=O)Nc2ccccc2C)C(c2cccs2)C(C#N)=C(SCC(=O)c2ccc(C)cc2)N1 (stereo unspecified)	none
COC(=O)c1cc(CCC=C(C)C)nc2ccccc12	none
C=CCSc1nnc2c(n1)OC(c1cn[nH]c1-c1ccccc1)Nc1ccccc1-2 (stereo unspecified)	none
COC(=O)c1nnn(CC(=O)Nc2ccc(Br)cc2)c1C(=O)OC	none
O=C(c1cccc(Cl)c1)N1CCC(N2CCN(c3ccccc3)CC2)CC1	MITF inh 79 | MITF confirm inactive | AS interf ctr inactive
COCCCNc1nc(CN2CCN(c3ccccc3Cl)CC2)nc2ccc(C)cc12	none
Cc1c2oc3c(C)ccc(C(=O)N[C@@H]4C(=O)N[C@H](C(C)C)C(=O)N5CCC[C@H]5C(=O)N(C)CC(=O)N(C)[C@@H](C(C)C)C(=O)O[C@@H]4C)c3nc-2c(C(=O)N[C@@H]2C(=O)N[C@H](C(C)C)C(=O)N3CCC[C@H]3C(=O)N(C)CC(=O)N(C)[C@@H](C(C)C)C(=O)O[C@@H]2C)c(N)c1=O	TEAD-YAP block 95.7
Cc1ccccc1CN1CCN(S(=O)(=O)c2ccc(Cl)cc2)CC1	MITF inh 53 | MITF confirm inactive | AS interf ctr inactive

Compound activity from PubChem.
